Source: PubChem BioAssay AID652208 (Broad Institute, 2013)
Measured potencies and affinities stand elsewhere. Active and inactive are the calls of the source.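 Rule for the calls: active = Loss of cell signal with fitted half-effect dose at or below twice the top valid tested dose; inconclusive = Poor fit, or flat fit from -70 to -30 percent; inactive = Half-effect above limit, rising signal, or flat within 30 percent.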

Experiment: viability loss in HEK293T cells – cell-based, cherry-picks, cytotoxicity control for HIV Vif inhibitor project, dose response (AID 652208)
Conditions: CellTiter-Glo luminescence, 24 h; series mostly up to 26 µM

| Structure (SMILES) | outcome |
| --- | --- |
| COc1cc(-c2cnc3c(NC=O)cc(-c4cccc(NC(C)=O)c4)cn23)cc(OC)c1OC | inactive |
| COC(CNC(=O)C1CCN(C(=O)c2cc3oc(C)cc3n2Cc2c(F)cccc2Cl)CC1)OC | inactive |
| COc1ccc(-c2coc3cc(O)ccc3c2=O)cc1 | inactive |
| O=C(Nc1cnccn1)Nc1ccccc1Cl | inactive |
| COCCNC(=O)c1nn2c(C(F)(F)F)cc(-c3ccccc3)nc2c1Cl | inactive |
| O=C(CSc1nnc(CNc2ccc(F)cc2)o1)c1ccccc1 | inactive |
| CCOc1ccc(S(=O)(=O)NCc2ccccn2)cc1NC(=O)c1ccccc1 | inactive |
| Cc1ccc2c(c1)C1CN(C)CCC1N2S(=O)(=O)c1cccc(C(F)(F)F)c1 (configuration not stated) | inactive |
| COc1cc(-c2cnc3c(NC=O)cc(-c4ccccc4)cn23)cc(OC)c1OC | inactive |
| Cc1ccc(NC(=O)Cn2ncn3c(cc4ccccc43)c2=O)c(C)c1 | inactive |
| COc1cccc(-c2cc(NC=O)c3ncc(-c4cc(OC)c(OC)c(OC)c4)n3c2)c1 | inactive |
| COc1ccc(OC)c(/C=C/c2nc3ccccc3[nH]c2=O)c1 | inactive |
| OC(CNCc1ccccc1Cl)COc1ccc(F)cc1 (configuration not stated) | inactive |
| COc1cc(C(C)=O)ccc1OCC(=O)NCC1(N2CCCCC2)CCCCC1 | inactive |
| CCCn1nnc(NC(=O)C(c2ccccc2)c2ccccc2)n1 | inactive |
| Cc1ccc(NC(=O)/C=C/C(=O)O)c(NC(=O)c2ccccc2)c1 | inactive |
| CC(C(=O)O)c1ccc(N2Cc3ccccc3C2=O)cc1 (configuration not stated) | inactive |
| CC(O)CN(C)CC/C=C1/c2ccccc2CSc2ccccc21 (configuration not stated) | inactive |
| CCOC(=O)C1CCCN(CC(=O)Nc2c(C(=O)OC)[nH]c3ccc(Cl)cc23)C1 (configuration not stated) | inactive |

| Structure (SMILES) | outcome |
| --- | --- |
| COc1ccc(CNC(=O)COC(=O)c2cc(S(=O)(=O)N3CCOCC3)ccc2O)cc1OC | inactive |
| O=C(NCc1cccnc1)NC1(C(F)(F)F)Oc2ccc(Cl)cc2O1 (configuration not stated) | inactive |
| COc1ccc(C(=O)Nc2c(Cl)cc(Cl)cc2C(=O)N2CCOCC2)cc1 | inactive |
| COc1cc(/C=C/C(=O)OCC(=O)N2CCCc3ccccc32)ccc1O | inactive |
| COc1cccc(N2CCN(S(=O)(=O)c3cc4c(cc3C)N(C)CCO4)CC2)c1 | inactive |
| Cc1ccc(C(=O)NC(CCc2ccccc2)C(=O)O)cc1 (configuration not stated) | inactive |
| COc1ccc(Br)cc1C(=O)Nc1ccc(N2CCCC2)cc1 | inactive |
| COc1ccc(CN(CC(=O)NC2CCCC2)C(=O)CN2C(=O)COc3ccccc32)cc1 | inactive |
| Cc1nc(C)n(CC(=O)N2CCCC(C(=O)c3ccc(C(F)(F)F)cc3)C2)n1 (configuration not stated) | inactive |
| CCc1nnc(NC(=O)c2sc3nc4cc(C)ccc4cc3c2N)s1 | inactive |
| COc1ccccc1NC(=O)c1ccccc1NC(=O)c1ccccn1 | inactive |
| Cc1c(NC(=O)CC(O)(C(F)(F)F)C(F)(F)F)c(=O)n(-c2ccccc2)n1C | inactive |
| Cc1nnc(NC(=O)CSc2nnc(NC(=O)C(C)(C)C)s2)s1 | inactive |
| Cc1cc(C)c2nc3sc(C(=O)N4CCOCC4)c(N)c3cc2c1 | inactive |
| Cc1ccc(-c2nn3c(C)nnc3c3ccccc23)cc1S(=O)(=O)NCc1ccccc1 | inactive |
| O=C(CCCCCn1c(=S)[nH]c2ccc(N3CCOCC3)cc2c1=O)NCc1ccccc1Cl | inactive |
| Cc1cc(OCC(C)C)ccc1/C(O)=C1/C(=O)C(=O)N(Cc2cccnc2)C1c1ccncc1 (configuration not stated) | inactive |
| Cc1nnc2ccc(-c3cccc(NS(=O)(=O)c4cc(F)ccc4F)c3)nn12 | inactive |
